These results are taken from PubChem BioAssay (Tox21).

Results filed as inconclusive are left out. Entries that show only a call come without a potency. A structure can be active in one record and inactive in another. The source made the active and inactive calls. Unless noted, the call rests on the fitted dose curve.
Potency means the concentration at half of the fitted maximal effect.

One experiment is described as follows: qHTS assay to identify small molecule agonists of the hypoxia (HIF-1) signaling pathway - cell viability counter screen (AID 1224844). Further: nearly all actives have a fitted effect of over 50% in size. The settings on record: HRE-bla ME-180 viability, CellTiter-Glo luminescence, 17 h; series mostly up to 76.8 µM. The method, boiled down: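 In this counter screen, HRE-bla ME-180 cell viability after 17 hrs of compound exposure at 37C was read by CellTiter-Glo luminescence, multiplexed with the beta-lactamase reporter measurement.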
As to `CC(C)n1nc(-c2cc3cc(O)ccc3[nH]2)c2c(N)ncnc21`, the Potency is 1.9 µM (active).

Turning to `O=C(Nc1cccc(C(F)(F)F)c1)c1cc(Br)cc(Br)c1O`, the Potency was 19.5 µM (active).

As to `CNc1ccc(O)cc1`, the Potency was 21.8 µM (active).

Regarding `Oc1ccc(Cl)cc1Sc1cc(Cl)ccc1O`, the Potency is 26.8 µM (active).

For `Cc1[nH]cnc1C[C@H]1CCc2c(C)c3ccccc3n2C1=O`, the Potency entry was “inactive”.

As to `Oc1ccc(N=Nc2ccccc2)cc1`, the Potency result was “inactive”.

Consider `NC(=O)C1(N2CCCCC2)CCN(CCCN2c3ccccc3CCc3ccc(Cl)cc32)CC1`, for which the Potency was 21.3 µM (active).

For `CCCCc1oc2ccc(NS(C)(=O)=O)cc2c1C(=O)c1ccc(OCCCN(CCCC)CCCC)cc1`, the Potency is 15.1 µM (active).

On to `Clc1ccccc1C(c1ccccc1)(c1ccccc1)n1ccnc1`, for which the Potency is 21.9 µM (active).

Regarding `CC(C)(C)CC(C)(C)c1ccc(O)c(Cc2ccc(Cl)cc2Cl)c1`, the Potency was 9.52 µM (active).

Turning to `CCN(CC)CCCC(C)Nc1c2ccc(Cl)cc2nc2ccc(OC)cc12` (stereo unspecified), the Potency is 16.9 µM (active).

With `NC(=NCCCCCCN=C(N)/N=C(\N)Nc1ccc(Cl)cc1)/N=C(\N)Nc1ccc(Cl)cc1`, the Potency was 24.4 µM (active).

Turning to `C/C=C1/C(=O)C[C@H]2[C@@H]3CCC4=CC(=O)CC[C@]4(C)[C@H]3CC[C@]12C`, the Potency result is “inactive”.

On to `Cc1onc(-c2ccccc2Cl)c1C(=O)N[C@@H]1C(=O)N2[C@@H]1SC(C)(C)[C@@H]2C(=O)O`, for which the Potency entry was “inactive”.

`CS(=O)(=O)CCNCc1ccc(-c2ccc3ncnc(Nc4ccc(OCc5cccc(F)c5)c(Cl)c4)c3c2)o1`: the Potency was 10.7 µM (active).

For `CCCCCCCCCCCCc1ccc(O)cc1`, the Potency is 24.5 µM (active).

Take `O=C(Oc1cccc2cccnc12)c1ccccc1`: the Potency is 7.56 µM (active).

A further experiment is described as follows: qHTS assay to identify small molecule agonists of H2AX (AID 1224845; active means well fitted activation curve with a large enough effect in the signal ratio in the repeat runs, not every such curve was filed as active; the % refers to the signal ratio). Conditions: CHO-K1 phospho-H2AX Ser139 HTRF, 3 h; series mostly up to 154 µM. The method, boiled down:
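Wild-type CHO-K1 cells plated overnight, then exposed 3 hr at 37C to compounds at 15 concentrations (0.76% DMSO). Lysed, then HTRF anti-pH2AX(S139)-cryptate/anti-H2AX-d2 detection after 24 hr at room temperature; emissions 665 and 620 nm.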
Take `C[n+]1ccn(Cc2ccccc2)c1`: the Potency result was “inactive”.

`CCCCCCCCCCCCCCCC[N+](C)(C)CCN(Cc1ccc(OC)cc1)c1ncccn1`: the Potency result was “inactive”.

For `Oc1ccc(Cl)cc1Sc1cc(Cl)ccc1O`, the Potency result is “inactive”.

Consider `CCCCN1C(=O)[C@@H]([C@H](O)C2CCCCC2)NC(=O)C12CCN(Cc1ccc(Oc3ccc(C(=O)O)cc3)cc1)CC2`, for which the Potency entry is “inactive”.

On to `Cc1[nH]cnc1C[C@H]1CCc2c(C)c3ccccc3n2C1=O`, for which the Potency result was “inactive”.

As for `Cc1cc(=O)oc2cc(N(C)C)ccc12`, the Potency entry is “inactive”.

On to `CC(C)(C)CC(C)(C)c1ccc(O)c(Cc2ccc(Cl)cc2Cl)c1`, for which the Potency was 19.6 µM (active).

Regarding `OCCN1CCN(CC/C=C2/c3ccccc3Sc3ccc(C(F)(F)F)cc32)CC1`, the Potency entry was “inactive”.

Consider `CC[C@@]1(O)C(=O)OCc2c1cc1n(c2=O)Cc2cc3c(CN(C)C)c(O)ccc3nc2-1`, for which the Potency is 1.39 µM (active).

In the case of `COc1ccc(CN2CCN(C(c3ccc(F)cc3)c3ccc(F)cc3)CC2)c(OC)c1OC`, the Potency result is “inactive”.

Turning to `NC(=NCCCCCCN=C(N)/N=C(\N)Nc1ccc(Cl)cc1)/N=C(\N)Nc1ccc(Cl)cc1`, the Potency result is “inactive”.

Consider `Nc1ccc2c3c(cccc13)-c1ccccc1-2`, for which the Potency entry is “inactive”.

On to `CC(C)(C)C1CCC(CC2=C(O)c3ccccc3C(=O)C2=O)CC1` (stereo unspecified), for which the Potency entry is “inactive”.

Regarding `C/C=C1/C(=O)C[C@H]2[C@@H]3CCC4=CC(=O)CC[C@]4(C)[C@H]3CC[C@]12C`, the Potency entry was “inactive”.

Consider `ON=C1CCCC1`, for which the Potency was 104 µM (active).

In the case of `C[C@@H](NCCCc1cccc(C(F)(F)F)c1)c1cccc2ccccc12`, the Potency was 49.2 µM (active).

As to `Cc1onc(-c2ccccc2Cl)c1C(=O)N[C@@H]1C(=O)N2[C@@H]1SC(C)(C)[C@@H]2C(=O)O`, the Potency entry is “inactive”.

Turning to `CS(=O)(=O)CCNCc1ccc(-c2ccc3ncnc(Nc4ccc(OCc5cccc(F)c5)c(Cl)c4)c3c2)o1`, the Potency entry was “inactive”.

With `CCN(CCC#N)c1ccc(N=Nc2c(Cl)cc([N+](=O)[O-])cc2Cl)cc1`, the Potency entry was “inactive”.

On to `CCCCCCCCCCCCc1ccc(O)cc1`, for which the Potency was 56.6 µM (active).

Turning to `O=C(Oc1cccc2cccnc12)c1ccccc1`, the Potency is 9.82 µM (active).

The nature of a further experiment: qHTS assay to identify small molecule agonists of the hypoxia (HIF-1) signaling pathway (AID 1224846; active means well fitted activation curve with a large enough effect in the signal ratio in the repeat runs, not every such curve was filed as active; the % refers to the signal ratio). The settings on record: HRE-bla ME-180 cells, beta-lactamase ratio, 17 h; series mostly up to 76.8 µM. The procedure, abridged:
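ME-180 HRE-bla reporter cells; compounds in DMSO, 17 h at 37C; read-out beta-lactamase via CCF4-AM FRET.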
On to `CC(C)n1nc(-c2cc3cc(O)ccc3[nH]2)c2c(N)ncnc21`, for which the Potency entry is “inactive”.

Consider `CCCCN1C(=O)[C@@H]([C@H](O)C2CCCCC2)NC(=O)C12CCN(Cc1ccc(Oc3ccc(C(=O)O)cc3)cc1)CC2`, for which the Potency entry is “inactive”.

In the case of `Cc1cc(=O)oc2cc(N(C)C)ccc12`, the Potency is 49 µM (active).

As to `CCOC(=O)c1nc(C(Cl)(Cl)Cl)n(-c2ccc(Cl)cc2Cl)n1`, the Potency result was “inactive”.

For the compound `NC(=NCCCCCCN=C(N)/N=C(\N)Nc1ccc(Cl)cc1)/N=C(\N)Nc1ccc(Cl)cc1`, the Potency result was “inactive”.

In the case of `CC(C)(C)C1CCC(CC2=C(O)c3ccccc3C(=O)C2=O)CC1` (stereo unspecified), the Potency entry was “inactive”.

For `C/C=C1/C(=O)C[C@H]2[C@@H]3CCC4=CC(=O)CC[C@]4(C)[C@H]3CC[C@]12C`, the Potency result is “inactive”.

In the case of `CN1CCC(Nc2ncc3ncnc(Nc4ccc(F)c(Cl)c4)c3n2)CC1`, the Potency is 8.49 µM (active).

Consider `ON=C1CCCC1`, for which the Potency entry was “inactive”.

`Nc1ccc2cc(S(=O)(=O)O)cc(O)c2c1N=Nc1ccccc1C(F)(F)F`: the Potency result was “inactive”.

Take `CCN(CCC#N)c1ccc(N=Nc2c(Cl)cc([N+](=O)[O-])cc2Cl)cc1`: the Potency entry is “inactive”.

The next experiment can be described thus: qHTS assay to identify small molecule agonists of H2AX - cell viability counter screen (AID 1224847). Further: nearly all actives have a fitted effect of over 30% in size. Conditions: CHO-K1 viability, CellTiter-Glo luminescence, 3 h; series mostly up to 70.9 µM. The method, boiled down: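 Cells plated first: CHO-K1, 1000 per well in 10% FBS medium, incubated overnight at 37C. Then 15-point compound titration added (final DMSO 0.76%) for 3 hr. Finally CellTiter-Glo added and luminescence read.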
In the case of `C[n+]1ccn(Cc2ccccc2)c1`, the Potency result was “inactive”.

`CC(C)n1nc(-c2cc3cc(O)ccc3[nH]2)c2c(N)ncnc21`: the Potency result was “inactive”.

In the case of `O=C(Nc1cccc(C(F)(F)F)c1)c1cc(Br)cc(Br)c1O`, the Potency was 16 µM (active).

In the case of `CCCCCCCCCCCCCCCC[N+](C)(C)CCN(Cc1ccc(OC)cc1)c1ncccn1`, the Potency was 43.8 µM (active).

Regarding `CNc1ccc(O)cc1`, the Potency is 101 µM (active).

Take `Oc1ccc(Cl)cc1Sc1cc(Cl)ccc1O`: the Potency was 35.7 µM (active).

In the case of `CCCCN1C(=O)[C@@H]([C@H](O)C2CCCCC2)NC(=O)C12CCN(Cc1ccc(Oc3ccc(C(=O)O)cc3)cc1)CC2`, the Potency entry is “inactive”.

As to `Cc1[nH]cnc1C[C@H]1CCc2c(C)c3ccccc3n2C1=O`, the Potency was 87.6 µM (active).

With `CCCC(=O)OC[C@@H](OC(=O)CCC)[C@@H](OC(=O)CCC)[C@H](Cn1c2nc(=O)[nH]c(=O)c-2nc2cc(C)c(C)cc21)OC(=O)CCC`, the Potency result is “inactive”.

As for `Cc1cc(=O)oc2cc(N(C)C)ccc12`, the Potency entry was “inactive”.

As for `NC(=O)C1(N2CCCCC2)CCN(CCCN2c3ccccc3CCc3ccc(Cl)cc32)CC1`, the Potency is 55.2 µM (active).

Consider `CCCCc1oc2ccc(NS(C)(=O)=O)cc2c1C(=O)c1ccc(OCCCN(CCCC)CCCC)cc1`, for which the Potency was 43.8 µM (active).

Turning to `Clc1ccccc1C(c1ccccc1)(c1ccccc1)n1ccnc1`, the Potency is 40.1 µM (active) and inactive.

For the compound `CC(C)(C)CC(C)(C)c1ccc(O)c(Cc2ccc(Cl)cc2Cl)c1`, the Potency was 15.6 µM (active).

In the case of `OCCN1CCN(CC/C=C2/c3ccccc3Sc3ccc(C(F)(F)F)cc32)CC1`, the Potency was 55.2 µM (active).

As for `CC[C@@]1(O)C(=O)OCc2c1cc1n(c2=O)Cc2cc3c(CN(C)C)c(O)ccc3nc2-1`, the Potency entry is “inactive”.

Consider `CCN(CC)CCCC(C)Nc1c2ccc(Cl)cc2nc2ccc(OC)cc12` (stereo unspecified), for which the Potency result was “inactive”.

For `COc1ccc(CN2CCN(C(c3ccc(F)cc3)c3ccc(F)cc3)CC2)c(OC)c1OC`, the Potency was 49.2 µM (active).

With `Nc1ccccc1O`, the Potency result was “inactive”.

Regarding `Nc1ccc2c3c(cccc13)-c1ccccc1-2`, the Potency entry is “inactive”.

As to `OCCN(CCO)c1nc(N2CCCCC2)c2nc(N(CCO)CCO)nc(N3CCCCC3)c2n1`, the Potency result is “inactive”.

For `CC(C)(C)C1CCC(CC2=C(O)c3ccccc3C(=O)C2=O)CC1` (stereo unspecified), the Potency entry was “inactive”.

In the case of `C/C=C1/C(=O)C[C@H]2[C@@H]3CCC4=CC(=O)CC[C@]4(C)[C@H]3CC[C@]12C`, the Potency entry was “inactive”.

As for `C[C@@H](NCCCc1cccc(C(F)(F)F)c1)c1cccc2ccccc12`, the Potency is 49.2 µM (active).

On to `Cc1onc(-c2ccccc2Cl)c1C(=O)N[C@@H]1C(=O)N2[C@@H]1SC(C)(C)[C@@H]2C(=O)O`, for which the Potency entry was “inactive”.

Regarding `CCN(CCC#N)c1ccc(N=Nc2c(Cl)cc([N+](=O)[O-])cc2Cl)cc1`, the Potency is 56.6 µM (active).

For the compound `CCCCCCCCCCCCc1ccc(O)cc1`, the Potency was 45 µM (active).
